Assay results reported in the supplement of paper PMC10849652.
The full data set covers some 8,800 targets. This sample favours those with a hit. About 0.5% of all pairs of compound and target were hits. Values without a mark were called inactive.

Legend:
Experiment in all cases: log2 fold change, soluble protein after heating vs DMSO (PISA); higher = thermal stabilisation; K562 lysate, 10 uM; active = over 0.2 and 3.5 SD of the protein, either way, in both replicates (recomputed)
nilotinib = compound: Cc1cn(-c2cc(NC(=O)c3ccc(C)c(Nc4nccc(-c5cccnc5)n4)c3)cc(C(F)(F)F)c2)cn1 [nilotinib]
How it was run: (§1)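 Pellets of K562 cells were dounce-homogenised in PBS pH 7.4 with 1 mM MgCl2, and the crude extract was held at 1 mg/mL protein for a 30 min treatment with 10 μM compound. Aliquots were heated for 3 min over 48°C-58°C and pooled before NP-40 was added to 0.5% at 4°C. The supernatant from 21,000xg for 90 min was quantified by TMTpro 16plex LC-MS/MS with channel sums equalised. Values are reported from duplicates as log-two fold change in thermal stability relative to solvent controls.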

[1] = compound: Cc1nc(Nc2n[nH]c3c2CN(C(=O)N[C@H](CN(C)C)c2ccccc2)C3(C)C)c2sccc2n1
How it was run: as §1

dasatinib = compound: Cc1nc(Nc2ncc(C(=O)Nc3c(C)cccc3Cl)s2)cc(N2CCN(CCO)CC2)n1 [dasatinib]
How it was run: as §1

[2] = compound: Cc1ncc(-c2ccnc(Nc3ccc(S(C)(=O)=O)cc3)n2)n1C(C)C
How it was run: as §1

[3] = compound: Cn1cc(-c2ccc3c(c2)CCN3C(=O)Cc2cccc(C(F)(F)F)c2)c2c(N)ncnc21
How it was run: as §1

tipifarnib = compound: Cn1cncc1[C@@](N)(c1ccc(Cl)cc1)c1ccc2c(c1)c(-c1cccc(Cl)c1)cc(=O)n2C [tipifarnib]
How it was run: as §1

[4] = compound: NC(=O)c1cnc(N[C@@H]2CCCC[C@@H]2N)nc1Nc1cccc(-n2nccn2)c1
How it was run: as §1

[5] = compound: NCC(=O)Nc1ccc(-n2nc(C(F)(F)F)cc2-c2ccc3c(ccc4ccccc43)c2)cc1
How it was run: as §1

entospletinib = compound: c1cn2cc(-c3ccc4cn[nH]c4c3)nc(Nc3ccc(N4CCOCC4)cc3)c2n1 [entospletinib]
How it was run: as §1

[6] = compound: NC1(c2ccc(-c3nc4ccn5c(=O)[nH]nc5c4cc3-c3ccccc3)cc2)CCC1
How it was run: as §1

vorinostat = compound: O=C(CCCCCCC(=O)Nc1ccccc1)NO [vorinostat]
How it was run: as §1

silmitasertib = compound: O=C(O)c1ccc2c(c1)nc(Nc1cccc(Cl)c1)c1ccncc12 [silmitasertib]
How it was run: as §1

quisinostat = compound: Cn1cc(CNCC2CCN(c3ncc(C(=O)NO)cn3)CC2)c2ccccc21 [quisinostat]
How it was run: as §1

[7] = compound: NC(=O)Nc1cc(-c2cccc(F)c2)sc1C(=O)N[C@H]1CCCNC1
How it was run: as §1

[8] = compound: O=C1NC(=O)C(c2cnc3ccccn23)=C1c1cn2c3c(cc(F)cc13)CN(C(=O)N1CCCCC1)CC2
How it was run: as §1

Sequence of UniProt P49757 (P49757 whole entry, looked up): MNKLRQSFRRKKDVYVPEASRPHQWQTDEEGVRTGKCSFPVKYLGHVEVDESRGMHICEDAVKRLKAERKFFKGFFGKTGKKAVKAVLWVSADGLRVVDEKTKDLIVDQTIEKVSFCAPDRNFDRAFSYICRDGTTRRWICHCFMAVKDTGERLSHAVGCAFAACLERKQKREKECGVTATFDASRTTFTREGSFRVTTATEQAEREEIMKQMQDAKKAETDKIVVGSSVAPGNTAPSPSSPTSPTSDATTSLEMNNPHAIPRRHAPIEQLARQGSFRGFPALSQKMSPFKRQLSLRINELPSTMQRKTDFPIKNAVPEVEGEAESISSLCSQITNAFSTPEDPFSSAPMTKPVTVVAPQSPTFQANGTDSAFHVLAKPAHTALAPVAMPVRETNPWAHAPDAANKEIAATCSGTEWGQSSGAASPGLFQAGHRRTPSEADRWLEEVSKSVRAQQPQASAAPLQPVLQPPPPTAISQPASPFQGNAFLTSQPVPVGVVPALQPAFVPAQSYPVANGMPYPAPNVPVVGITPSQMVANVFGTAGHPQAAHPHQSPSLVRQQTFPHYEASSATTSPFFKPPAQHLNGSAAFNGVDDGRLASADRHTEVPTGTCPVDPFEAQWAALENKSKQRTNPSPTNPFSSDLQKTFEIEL
Sequence of UniProt Q9BXW6 (Q9BXW6 whole entry, looked up): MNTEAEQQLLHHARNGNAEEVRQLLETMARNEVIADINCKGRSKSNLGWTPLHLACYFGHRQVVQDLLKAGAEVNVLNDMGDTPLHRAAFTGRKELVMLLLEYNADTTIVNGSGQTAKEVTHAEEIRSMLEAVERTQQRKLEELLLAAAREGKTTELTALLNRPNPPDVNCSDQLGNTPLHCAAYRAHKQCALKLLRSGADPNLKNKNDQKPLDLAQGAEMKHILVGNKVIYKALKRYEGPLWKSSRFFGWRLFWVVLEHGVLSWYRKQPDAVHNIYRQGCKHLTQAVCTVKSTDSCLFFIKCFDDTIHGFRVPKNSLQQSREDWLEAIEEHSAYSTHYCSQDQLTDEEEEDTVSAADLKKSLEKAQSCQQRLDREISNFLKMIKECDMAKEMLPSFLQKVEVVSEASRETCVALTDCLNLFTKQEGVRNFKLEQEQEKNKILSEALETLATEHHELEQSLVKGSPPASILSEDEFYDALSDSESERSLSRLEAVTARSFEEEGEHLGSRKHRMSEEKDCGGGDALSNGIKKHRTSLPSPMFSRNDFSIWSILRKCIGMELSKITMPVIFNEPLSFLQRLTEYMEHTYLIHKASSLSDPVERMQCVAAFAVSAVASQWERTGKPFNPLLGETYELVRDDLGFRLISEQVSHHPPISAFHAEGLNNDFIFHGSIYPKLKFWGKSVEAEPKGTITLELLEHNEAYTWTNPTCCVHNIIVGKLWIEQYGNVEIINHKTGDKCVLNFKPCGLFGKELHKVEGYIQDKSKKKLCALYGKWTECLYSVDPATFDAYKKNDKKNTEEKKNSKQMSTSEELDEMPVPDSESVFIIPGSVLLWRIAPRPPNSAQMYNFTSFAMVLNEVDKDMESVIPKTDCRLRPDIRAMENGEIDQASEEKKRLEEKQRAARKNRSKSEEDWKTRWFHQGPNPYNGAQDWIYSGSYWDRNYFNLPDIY
Sequence of UniProt Q9BZ23 (Q9BZ23 whole entry, looked up): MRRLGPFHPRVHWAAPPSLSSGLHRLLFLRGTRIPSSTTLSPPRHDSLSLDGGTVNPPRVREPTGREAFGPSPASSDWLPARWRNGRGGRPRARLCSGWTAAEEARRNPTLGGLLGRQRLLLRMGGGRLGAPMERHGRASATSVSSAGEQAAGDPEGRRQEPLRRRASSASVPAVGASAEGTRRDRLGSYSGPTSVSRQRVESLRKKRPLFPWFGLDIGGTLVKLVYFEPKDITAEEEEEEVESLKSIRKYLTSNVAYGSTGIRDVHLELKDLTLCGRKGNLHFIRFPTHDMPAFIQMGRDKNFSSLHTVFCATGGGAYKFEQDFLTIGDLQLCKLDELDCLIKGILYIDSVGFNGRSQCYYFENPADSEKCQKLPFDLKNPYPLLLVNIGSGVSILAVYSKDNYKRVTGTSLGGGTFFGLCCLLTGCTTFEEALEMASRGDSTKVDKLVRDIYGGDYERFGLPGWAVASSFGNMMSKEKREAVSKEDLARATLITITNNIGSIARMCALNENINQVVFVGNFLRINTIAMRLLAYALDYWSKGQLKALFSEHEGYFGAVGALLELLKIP
Sequence of UniProt P10244 (P10244 whole entry, looked up): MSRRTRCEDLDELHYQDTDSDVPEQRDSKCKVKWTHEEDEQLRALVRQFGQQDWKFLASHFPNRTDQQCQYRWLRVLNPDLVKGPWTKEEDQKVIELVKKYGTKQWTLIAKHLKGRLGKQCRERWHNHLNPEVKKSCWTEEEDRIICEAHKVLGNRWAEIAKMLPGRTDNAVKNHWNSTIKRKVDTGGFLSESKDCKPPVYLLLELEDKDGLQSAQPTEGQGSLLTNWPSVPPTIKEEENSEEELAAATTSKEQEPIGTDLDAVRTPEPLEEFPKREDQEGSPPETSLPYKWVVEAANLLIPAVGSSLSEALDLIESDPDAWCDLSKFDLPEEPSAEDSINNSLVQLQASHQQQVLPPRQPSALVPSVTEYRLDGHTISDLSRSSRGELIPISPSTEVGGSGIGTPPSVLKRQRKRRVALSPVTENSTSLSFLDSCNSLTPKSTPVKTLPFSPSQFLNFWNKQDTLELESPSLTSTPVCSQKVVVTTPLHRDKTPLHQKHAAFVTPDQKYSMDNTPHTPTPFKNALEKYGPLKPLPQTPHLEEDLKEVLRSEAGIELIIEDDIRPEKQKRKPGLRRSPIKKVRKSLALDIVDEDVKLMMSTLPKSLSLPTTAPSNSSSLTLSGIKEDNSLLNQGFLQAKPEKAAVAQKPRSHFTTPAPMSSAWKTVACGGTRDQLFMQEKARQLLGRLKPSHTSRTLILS
Sequence of UniProt Q9NTK5 (Q9NTK5 whole entry, looked up): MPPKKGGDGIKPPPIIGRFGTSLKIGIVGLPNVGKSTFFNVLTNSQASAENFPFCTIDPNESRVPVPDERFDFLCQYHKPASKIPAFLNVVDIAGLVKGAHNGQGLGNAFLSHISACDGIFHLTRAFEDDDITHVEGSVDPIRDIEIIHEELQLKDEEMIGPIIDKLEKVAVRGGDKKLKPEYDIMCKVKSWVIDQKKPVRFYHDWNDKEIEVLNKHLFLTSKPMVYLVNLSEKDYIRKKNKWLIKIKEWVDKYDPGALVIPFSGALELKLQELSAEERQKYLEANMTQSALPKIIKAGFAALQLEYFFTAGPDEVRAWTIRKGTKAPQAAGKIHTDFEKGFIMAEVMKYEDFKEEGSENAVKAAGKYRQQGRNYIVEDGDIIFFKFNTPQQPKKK
Sequence of UniProt Q6N069 (Q6N069 whole entry, looked up): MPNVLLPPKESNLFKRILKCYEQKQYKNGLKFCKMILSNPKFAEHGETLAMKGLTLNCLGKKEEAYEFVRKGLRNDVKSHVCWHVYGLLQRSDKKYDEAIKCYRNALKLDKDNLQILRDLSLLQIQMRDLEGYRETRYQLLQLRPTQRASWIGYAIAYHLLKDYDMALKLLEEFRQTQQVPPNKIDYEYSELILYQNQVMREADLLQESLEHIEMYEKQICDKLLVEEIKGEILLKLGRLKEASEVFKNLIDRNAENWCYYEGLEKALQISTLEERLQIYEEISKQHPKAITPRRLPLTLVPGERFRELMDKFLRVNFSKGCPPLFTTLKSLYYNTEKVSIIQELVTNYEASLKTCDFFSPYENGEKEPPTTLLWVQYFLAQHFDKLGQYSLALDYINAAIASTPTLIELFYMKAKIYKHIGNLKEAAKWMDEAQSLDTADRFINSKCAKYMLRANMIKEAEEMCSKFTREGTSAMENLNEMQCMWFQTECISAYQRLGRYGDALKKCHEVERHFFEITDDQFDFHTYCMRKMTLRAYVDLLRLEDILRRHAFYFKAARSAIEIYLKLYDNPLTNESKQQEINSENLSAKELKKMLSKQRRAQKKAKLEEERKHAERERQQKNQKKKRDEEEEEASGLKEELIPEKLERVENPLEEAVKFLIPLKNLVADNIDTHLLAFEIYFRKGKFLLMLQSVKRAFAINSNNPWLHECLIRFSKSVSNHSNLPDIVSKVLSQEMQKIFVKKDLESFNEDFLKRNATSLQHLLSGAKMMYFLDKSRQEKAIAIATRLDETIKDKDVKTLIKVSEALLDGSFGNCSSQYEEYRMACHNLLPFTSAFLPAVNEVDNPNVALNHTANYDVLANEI
Sequence of UniProt P49116 (P49116 whole entry, looked up): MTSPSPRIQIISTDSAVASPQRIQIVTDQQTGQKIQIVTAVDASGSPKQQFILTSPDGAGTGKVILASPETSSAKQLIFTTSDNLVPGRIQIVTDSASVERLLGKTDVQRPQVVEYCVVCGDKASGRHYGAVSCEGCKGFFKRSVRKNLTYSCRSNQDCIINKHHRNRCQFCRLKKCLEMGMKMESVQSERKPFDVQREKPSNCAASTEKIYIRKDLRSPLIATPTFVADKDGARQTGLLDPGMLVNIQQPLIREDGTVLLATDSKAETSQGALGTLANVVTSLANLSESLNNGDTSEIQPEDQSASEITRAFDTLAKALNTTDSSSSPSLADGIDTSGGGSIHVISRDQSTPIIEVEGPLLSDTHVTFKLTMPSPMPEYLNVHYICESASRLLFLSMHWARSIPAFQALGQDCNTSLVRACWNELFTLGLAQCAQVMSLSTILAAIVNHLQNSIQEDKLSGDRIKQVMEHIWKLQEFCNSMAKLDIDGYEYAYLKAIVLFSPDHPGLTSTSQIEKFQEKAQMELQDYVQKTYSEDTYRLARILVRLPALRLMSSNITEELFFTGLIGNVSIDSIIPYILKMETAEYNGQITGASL
Sequence of UniProt P03928 (P03928 whole entry, looked up): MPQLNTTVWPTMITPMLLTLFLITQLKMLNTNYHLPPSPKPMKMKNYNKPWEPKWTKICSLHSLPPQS
Sequence of UniProt O60829 (O60829 whole entry, looked up): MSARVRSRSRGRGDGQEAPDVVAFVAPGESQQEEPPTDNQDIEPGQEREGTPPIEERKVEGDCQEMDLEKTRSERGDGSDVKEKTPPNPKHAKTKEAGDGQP

Row | Target | log2 fold change (nilotinib) | log2 fold change [1] | log2 fold change (dasatinib) | log2 fold change [2] | log2 fold change [3] | log2 fold change (tipifarnib) | log2 fold change [4] | log2 fold change [5] | log2 fold change (entospletinib) | log2 fold change [6] | log2 fold change (vorinostat) | log2 fold change (silmitasertib) | log2 fold change (quisinostat) | log2 fold change [7] | log2 fold change [8]
1 | NAA16 (UniProt Q6N069) | 0.068 | -0.139 | -0.042 | 0.039 | 0.071 | -0.015 | 0.08 | 0.43 | -0.018 |  |  |  |  |  | 
2 | NUDT5 (UniProt C9JYY9) | -0.049 | 0.02 |  | 0.228 |  | -0.068 |  |  | 0.01 | -0.119 | -0.041 | 0.129 |  |  | 
3 | MUC5AC (UniProt P98088) | 0.02 | 0.048 |  | 0.128 |  | -0.593 (active) |  |  |  |  |  |  |  |  | 
4 | NRIP1 (UniProt P48552) | 0.035 | -0.127 | 0.135 | 0.035 | 0 | -0.03 | 0.022 |  |  | -0.048 | 0.274 | 0 | -0.437 | 0.083 | 0.06
5 | NTMT1 (UniProt S4R338) |  |  |  |  |  |  | -0.027 |  |  |  |  |  |  |  | 
6 | PANK2 (UniProt Q9BZ23) | -0.068 | -0.111 | 0.135 | 0.001 | -0.032 | 0.126 | -0.005 | 0 | -0.023 |  |  |  | 0.045 | -0.053 | -0.012
7 | MYLK (UniProt Q15746) | 0.138 | -0.197 |  | -0.108 |  | -0.035 | 0.079 | -0.312 | -0.096 |  |  |  | 0.048 | -0.175 | -0.294
8 | NR2C2 isoform 2 (UniProt P49116) |  |  | -0.033 |  | 0.064 |  | -0.025 | -0.024 | 0.028 | -0.048 | -0.233 | 0.041 | -0.054 | 0.04 | 0.008
9 | OSBPL1A (UniProt Q9BXW6) | -0.07 | -0.02 | -0.044 | -0.051 | -0.027 | 0.015 | -0.024 |  |  | -0.388 (active) | 0.128 | -0.19 | -0.147 | 0 | -0.14
10 | NPLOC4 (UniProt I3L3I1) |  |  | 0.057 |  | -0.116 |  |  |  | -0.146 |  |  |  | -0.986 (active) | 0.196 | 0.253
11 | NOCT (UniProt Q9UK39) | -0.045 | 0.011 | 0.013 | -0.084 | 0.017 | 0.061 | 0.004 |  | -0.301 | -0.014 | -0.886 (active) | 0.004 | 0 | 0.043 | -0.036
12 | ORC1 (UniProt Q13415) |  |  |  |  |  |  |  |  | -0.047 |  |  |  |  |  | 
13 | MT-ATP8 (UniProt P03928) | 0.055 | 0.177 |  | 0.214 |  | 0.085 | -0.067 | 0.056 | -0.009 | -0.084 | 0.155 | -0.026 | 0.043 | 0.056 | 0.08
14 | PAGE4 (UniProt O60829) |  |  | -0.086 |  | -0.035 |  | 0.04 |  | -0.054 | 0.004 | -0.425 (active) | 0.06 | -0.097 | 0.036 | -0.074
15 | NUMB isoform 2 (UniProt P49757) | -0.293 | -0.07 | 0.227 | 0.225 | -0.127 | -0.068 |  |  |  |  |  |  |  |  | 
16 | OLA1 (UniProt Q9NTK5) | 0.001 | -0.009 | -0.023 | 0.006 | 0.018 | 0.018 | -0.006 | 0.03 | 0.043 | 0.025 | -0.31 (active) | 0.041 | -0.008 | 0.022 | 0.004
17 | MYBL2 (UniProt P10244) |  |  | -0.055 |  | -0.012 |  |  | -0.03 | 0.025 | -0.015 | -0.333 (active) | 0.003 | -0.071 | -0.021 | 0.008
